Several values for one entry are separate records, joined by “and”; a condition that tells them apart may be missing. Identical values can stand only once. The panel holds about 79,000 compounds, 15% with a hit somewhere; the sample as a whole holds those more often. Some compounds were tested as several samples or in several runs, with calls that do not always agree. Activity calls are given as the source filed them. Cut-off read from the data, not from the text of the source: active = growth inhibition above about 70%; inactive = the rest.
Columns and labels:
[1] = NCI Yeast Anticancer Drug Screen. Data for the rad50 strain (AID 155);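 note: 0% = growth of vehicle-only cultures of the same strain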; conditions: S. cerevisiae rad50 strain growth inhibition; at 50.0 µM; stronger effect = higher value
Outline: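 Genetically altered yeast (DNA repair pathway); compound treatment; growth inhibition vs vehicle ctrl.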

[2] = NCI Yeast Anticancer Drug Screen. Data for the mec2-1 strain (AID 157); conditions: S. cerevisiae mec2-1 strain, at 50.0 µM, stronger effect = higher value
Outline: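 Readout is yeast growth inhibition, normalised to vehicle-treated controls, in the mec2-1 strain exposed to compound.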

[3] = NCI Yeast Anticancer Drug Screen. Data for the sgs1 mgt1 strain (AID 161);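 note: 0% = growth of cultures given vehicle only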; conditions: S. cerevisiae sgs1 mgt1 strain, at 50.0 µM, stronger effect = higher value
Outline: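 Growth of a repair-deficient yeast mutant was monitored after compound treatment and expressed as inhibition relative to vehicle-treated cultures.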

[4] = NCI Yeast Anticancer Drug Screen. Data for the cln2 rad14 strain (AID 165);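 note: 0% = growth equal to vehicle treated cultures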; conditions: S. cerevisiae cln2 rad14 strain, at 50.0 µM, stronger effect = higher value
Outline: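 Relative to vehicle controls, growth inhibition of compound-treated cln2 rad14 yeast was recorded.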

[5] = NCI Yeast Anticancer Drug Screen. Data for the bub3 strain (AID 167); conditions: S. cerevisiae bub3 mutant strain, at 50.0 µM, stronger effect = higher value
Outline: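 Yeast carrying a defined mutation is treated with each compound, and growth is compared with that of vehicle-exposed cells to give inhibition.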

[6] = NCI Yeast Anticancer Drug Screen. Data for the mlh1 rad18 strain (AID 175); conditions: S. cerevisiae mlh1 rad18 strain growth inhibition; at 50.0 µM; stronger effect = higher value
Outline: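 Test agents were incubated with a yeast strain of defined genotype (DNA damage repair defect). Inhibition of growth was derived by comparison with vehicle-exposed cultures.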

Row | Compound | growth inhibition [1] | growth inhibition [2] | growth inhibition [3] | growth inhibition [4] | growth inhibition [5] | growth inhibition [6]
1 | OCC12COCN1COC2 | 8.4% (inactive) | -15.9% (inactive) | -23.6% (inactive) | -14% (inactive) | -0.4% (inactive) | -31.9% (inactive)
2 | CC(CC(C#N)(c1ccccc1)c1ccccc1)N1CCCCC1 (centres undefined) | 27.6% (inactive) | 14% (inactive) | -22.9% (inactive) | 12.1% (inactive) | 33.5% (inactive) | 27.4% (inactive)
3 | Cc1cc(C=C2C(=O)NC(=S)NC2=O)c(C)n1-c1ccccc1 | 14.3% (inactive) | -4.6% (inactive) | 17.7% (inactive) | -43.3% (inactive) | 8.6% (inactive) | 5.15% (inactive)
4 | COc1ccc2nc3ccccc3c(NCCCCCCN(CCCl)CCCl)c2c1 | 88.2% (active) | 79.1% (active) | 80.8% (active) | 86.3% (active) | 48.4% (inactive) | 82.9% (active)
5 | CC(C)SP(=S)(SC(C)C)SC(C)C | 8% (inactive) | -10.1% (inactive) | 8.3% (inactive) | -20.4% (inactive) | 4.15% (inactive) | 17.1% (inactive)
6 | CCC[C@H]1CCCCN1 | 27.1% (inactive) | 12.7% (inactive) | 23.4% (inactive) | 18.9% (inactive) | -13% (inactive) | 3.6% (inactive)
7 | O=C([O-])C[OH+]c1ccc(Cl)cc1Cl.O=C([O-])C[OH+]c1ccc(Cl)cc1Cl.[Ni+2] | 10.3% (inactive) | 21.6% (inactive) | 18.9% (inactive) | 3.1% (inactive) | 3.85% (inactive) | 41.5% (inactive)
8 | [CH3][Sn]1([CH3])[c]2ccccc2Oc2cccc[c]21 | -11.9% (inactive) | 1.65% (inactive) | 4.7% (inactive) | -1.2% (inactive) | 33.5% (inactive) | -17.6% (inactive)
9 | O=C(COc1ccc(Cl)c(Cl)c1)NCCc1cc[n+](Cc2ccc(Cl)cc2S(=O)(=O)F)cc1 | 7.45% (inactive) | 5.4% (inactive) | -9.05% (inactive) | 31.5% (inactive) | 1.8% (inactive) | 11.9% (inactive)
10 | CN1C2C=CC1c1c(C3=NC(C)(C)CO3)cccc12 (centres undefined) | -8.15% (inactive) | -8.05% (inactive) | -7.95% (inactive) | -36% (inactive) | 6.85% (inactive) | 2.6% (inactive)
11 | N#CCCCCl | 27.1% (inactive) | 15.8% (inactive) | 14.9% (inactive) | 26.1% (inactive) | 29.8% (inactive) | 30.5% (inactive)
12 | c1ccc2c(c1)sc1sc3c([n+]12)CCCC3 | 6.25% (inactive) | -8.75% (inactive) | -5.3% (inactive) | -2.4% (inactive) | -4.5% (inactive) | -20.2% (inactive)
13 | COc1ccc(NC2Oc3cc4c(cc3C(c3cc(OC)c(OC)c(OC)c3)C2C)OCO4)cc1 (centres undefined) | -1.25% (inactive) | 18.9% (inactive) | 25.3% (inactive) | -13.2% (inactive) | 17.1% (inactive) | 12% (inactive)
14 | CCCCCCCCCCCCCCC(O)C1CCC(C(O)CCC(O)CCCCCC(O)CC2=CC(C)OC2=O)O1 (centres undefined) | -37.2% (inactive) | -33.1% (inactive) | -17.6% (inactive) | 39.8% (inactive) | -25.4% (inactive) | 2.7% (inactive)
15 | O=[P+](O)c1cc2ccccc2c2ccccc12 | -33% (inactive) | 17.2% (inactive) | -4.75% (inactive) | -46.2% (inactive) | -10.9% (inactive) | 1.35% (inactive)
16 | C#C[C@]1(O)CC[C@H]2[C@@H]3CCC4=C/C(=N/OC(=O)c5cccc6c(=O)c7ccccc7[nH]c56)CCC4[C@H]3CC[C@@]21CC (some centres undefined) | -15.8% (inactive) | -35% (inactive) | -30.4% (inactive) | 23.2% (inactive) | -29.1% (inactive) | -45.6% (inactive)
17 | COc1ccc(CC(N)c2ccccc2)cc1OC (centres undefined) | -15.3% (inactive) | 23.9% (inactive) | -8.85% (inactive) | -21.1% (inactive) | -1.55% (inactive) | -29.1% (inactive)
18 | O=C([O-])C(F)(F)F.O=[N+]([O-])O.[Co+3].[NH2-].[NH2-].[NH2-].[NH2-].[NH2-] | 5.25% (inactive) | 2% (inactive) | 7.7% (inactive) | -5.65% (inactive) | 5% (inactive) | 39.6% (inactive)
19 | N#C[CH2][Sn]([I])([c]1ccccc1)[c]1ccccc1 | -12.5% (inactive) | 30.4% (inactive) | 1.15% (inactive) | 72% (active) | -0.25% (inactive) | 1.9% (inactive)
20 | Cc1cc(-c2ccccc2)cc(C)[n+]1CC[n+]1c(C)cc(-c2ccccc2)cc1C | -14.9% (inactive) | -10.7% (inactive) | -5.85% (inactive) | -47.7% (inactive) | 3.4% (inactive) | -19.4% (inactive)

Row | Compound | growth inhibition [1] | growth inhibition [2] | growth inhibition [3] | growth inhibition [4] | growth inhibition [5] | growth inhibition [6]
21 | Cc1ccc(S(=O)(=O)F)cc1 | 10.4% (inactive) | -8.7% (inactive) | 2.1% (inactive) | -14.7% (inactive) | -1.3% (inactive) | 9.5% (inactive)
22 | Cc1nc2ccc(Br)cc2c(=O)n1-c1ccc(N)cc1 | -25.9% (inactive) | -2.4% (inactive) | -28.1% (inactive) | 16.2% (inactive) | -8.2% (inactive) | 5.8% (inactive)
23 | CC(=O)C(=O)c1ccccc1 | -14.6% (inactive) | 6.5% (inactive) | -0.45% (inactive) | -25.8% (inactive) | -19.7% (inactive) | -21.5% (inactive)
24 | [Cl][Hg][c]1cccc(I)c1N=Nc1ccccc1 | 81.9% (active) | 21.3% (inactive) | 66.2% (inactive) | 4.9% (inactive) | 2.25% (inactive) | 69.8% (inactive)
25 | ClCCN(CCCl)c1ccc(C2=Nc3cccc4cccc(c34)N2)cc1 | 3.65% (inactive) | 9.8% (inactive) | 6.75% (inactive) | -0.25% (inactive) | -8.05% (inactive) | 5.05% (inactive)
26 | O=C(NCC(O)CO)c1cc([N+](=O)[O-])cc([N+](=O)[O-])c1N(CCCl)CCCl (centres undefined) | 31.8% (inactive) | 19.8% (inactive) | 28.7% (inactive) | 2.05% (inactive) | 13.9% (inactive) | 12.6% (inactive)
27 | CC[C@@]1(O)C(=O)OCc2c1cc1n(c2=O)Cc2c-1nc1ccccc1c2C=Nc1ccccc1N[C@@H]1c2cc3c(cc2[C@@H](c2cc(OC)c(O)c(OC)c2)[C@H]2C(=O)OC[C@@H]21)OCO3 | 78.8% (active) and 86.8% (active) | 71.7% (active) and 80.9% (active) | 76.5% (active) and 84.7% (active) | 63% (inactive) and 82% (active) | 69.9% (inactive) and 85.9% (active) | 39.6% (inactive) and 85.8% (active)
28 | C[CH2][Sn]([CH2]C)([CH2]CC(=O)OC)[CH2]CC(=O)OC | 20.4% (inactive) | 18.4% (inactive) | 1% (inactive) | -11% (inactive) | -24.2% (inactive) | -64.2% (inactive)
29 | CN(C)CCO | -21.4% (inactive) | 11.5% (inactive) | 4.55% (inactive) | -1.65% (inactive) | 23.4% (inactive) | 35.4% (inactive)
30 | CO[C@H]1C[C@H](O[C@H]2CC[C@]3(C=O)[C@H]4CC[C@]5(C)[C@@H](C6=CC(=O)OC6)CC[C@]5(O)[C@@H]4CC[C@]3(O)C2)O[C@H](C)[C@H]1O[C@@H]1O[C@H](CO)[C@@H](O)[C@H](O)[C@H]1O | 18.4% (inactive) | -11.1% (inactive) | 6.2% (inactive) | 12.2% (inactive) | 6.9% (inactive) | 32.3% (inactive)
31 | Oc1ccccc1-c1ccccc1 | 16.6% (inactive) and 17.9% (inactive) | 11.1% (inactive) and 14.4% (inactive) | 11% (inactive) and 8.2% (inactive) | -16.1% (inactive) and 0.75% (inactive) | -2.55% (inactive) and -8.25% (inactive) | 21.4% (inactive) and 20.1% (inactive)
32 | O=c1c2cc(Br)ccc2[nH]c(=S)n1-c1ccc(Br)cc1 | 9.95% (inactive) | -7.2% (inactive) | 15.2% (inactive) | 18% (inactive) | 35.5% (inactive) | 12.2% (inactive)
33 | Cc1ccc2[nH]cc(CCN(C)C)c2c1 | 22.6% (inactive) | -16.5% (inactive) | 8.25% (inactive) | 7.65% (inactive) | 10.2% (inactive) | 19.6% (inactive)
34 | CC(N)CCc1ccccc1 (centres undefined) | 2.7% (inactive) | -19.9% (inactive) | -1.15% (inactive) | 24.7% (inactive) | 3.6% (inactive) | 12.4% (inactive)
35 | CCCC1C(=O)NC(=O)NC1=O | 6.3% (inactive) | -6% (inactive) | -0.75% (inactive) | -10.9% (inactive) | 3.75% (inactive) | -1.05% (inactive)
36 | CC1(C)CC(N)C(=O)c2ccccc21 (centres undefined) | 7.25% (inactive) | -20.6% (inactive) | -5.6% (inactive) | 14.2% (inactive) | -4.4% (inactive) | 29% (inactive)
37 | COc1ccc2c3c([nH]c2c1)C(C)N(C)CC3 (centres undefined) | 16.4% (inactive) | 1.85% (inactive) | -10.7% (inactive) | -5.05% (inactive) | 43.4% (inactive) | -16.9% (inactive)
38 | COP(=O)(OC)C(N)CCSC (centres undefined) | -25.1% (inactive) | -65.7% (inactive) | -61.8% (inactive) | 23.7% (inactive) | 17.1% (inactive) | -2.1% (inactive)
39 | C[CH2][Sn]([CH2]C)([CH2]C(=O)OC)[CH2]C(=O)OC | 3.15% (inactive) | 14.7% (inactive) | 15.5% (inactive) | 11.7% (inactive) | 14.4% (inactive) | -9.9% (inactive)

From PubChem BioAssay (NCI)
